Only some compounds are listed: those with a hit (about 5.7% of all), similar ones and a draw of the others.
KDM4E inh: inhibitors of human JMJD2E histone demethylase; Potency, µM (titrated, usually from 57.1 µM), actives largely listed as inhibitors; AID 2147; JMJD2E catalytic domain, FDH-coupled NADH fluorescence (FDH is formaldehyde dehydrogenase); B2RXH2; hit rate 1.6% among 230,000; active = well fitted inhibition curve with a large enough effect, not every such curve was filed as active; inconclusive = small, poorly fitted or top-dose-only effect, or another doubt; inactive = no such curve, though single readings can be large or run the other way; note: nearly all actives have a fitted effect of over 50% in size
L3MBTL1 inh: L3MBTL1 (human) inhibition | Q9Y468 | AlphaScreen L3MBTL1–H3K9me1 peptide binding | Potency, µM (series often up to 57.1 µM), usual class: inhibitors | hit rate 0.66% among 230,000; note: nearly all actives have a fitted effect of over 60% in size
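L3MBTL1 (50 nM) pre-complexed 30 min with biotinylated H3(1-15)K9me1 peptide (75 nM), then compounds added for 30 min at room temperature; AlphaScreen streptavidin donor/nickel chelate acceptor beads (10 ug/mL final) read after 30 min dark incubation.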
PI5P4K alpha inh: blocks human PI5P4K alpha kinase activity; max response, %; PI5P4Kalpha enzyme, ADP-Glo luminescence, 60 min; active compounds read low; P48426; AID 652105; hit rate 1.2% among 330,000; active = max response of -50% or lower; inconclusive = between -30% and -50%; inactive = -30% or higher; note: value at the top dose of about 77 µM
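Single end-point luminescence (ADP-Glo) quantified ADP from PI5P4Kalpha turnover; ATP 5 microM final, 1 h at RT, 0.1% CHAPS and 0.28 mM EGTA in HEPES pH 7.4.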
HP1b chromo inh: inhibitors of HP1-beta chromodomain binding to methylated histone tails | P83916 | AlphaScreen HP1-beta / biotin-H3K9me3 peptide binding | Potency, µM (doses to about 114 µM), actives largely listed as inhibitors | hit rate 0.56% among 390,000; note: nearly all actives have a fitted effect of over 70% in size
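HP1-beta protein (50 nM final) preincubated 30 min at room temperature with biotinylated H3(1-18)K9me3 peptide (50 nM) in PBS pH 7.4, 0.01% Tween-20, then compound added for 30 min. AlphaScreen streptavidin donor/nickel chelate acceptor beads (10 ug/mL final), 30 min dark, luminescence read.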
JMJD2A Tudor: blocks the human JMJD2A Tudor domain | AlphaScreen JMJD2A-Tudor / H3K4me3 peptide binding | AID 504339 | hit rate 4.4% among 390,000 | Potency, µM (series often up to 114 µM), hits mostly inhibitors; note: nearly all actives have a fitted effect of over 50% in size
BAZ2B inh: blocks human BAZ2B; Q9UIF8; AlphaScreen BAZ2B-H3K14Ac peptide displacement; Potency, µM (doses to about 114 µM), usual class: inhibitors; hit rate 4.4% among 360,000; AID 504333; note: nearly all actives have a fitted effect of over 60% in size
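AlphaScreen displacement of biotin-H3(5-23)K14Ac peptide (50 nM final) from BAZ2B (50 nM final) in PBS pH 7.4, 0.01% Tween-20; complex preformed 30 min RT, then compounds (top 110 uM) 30 min RT, beads 20 min dark.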
A number is an active result; - = inactive; ? = inconclusive; . = no result shown; [ ] = dose if it differs, or a comment. Unless noted, calls come from the whole dose curve; as a rule, active = well fitted inhibition curve with a large enough effect; inconclusive = small, poorly fitted or top-dose-only effect; inactive = no such curve, though single readings can be large or run the other way.

SMILES	KDM4E inh	L3MBTL1 inh	PI5P4K alpha inh	HP1b chromo inh	JMJD2A Tudor	BAZ2B inh
COc1cc(N/N=C(\C)c2ccc(O)c(C)c2)nc(-c2ccccc2)n1	31.6µM	-	-	?	?	-
COc1cc2c(cc1OC)CN(CC(=O)Nc1ccc(F)cc1)C(C(=O)O)C2 (configuration not stated)	.	.	-	-	-	79µM
Cn1nc(C(=O)NCc2cccc(Cl)c2)c2c1-c1ccccc1SC2	.	.	.	-	-	-
O=C1CCC(C(=O)N2CCCC2)CN1Cc1cccc(C(F)(F)F)c1 (configuration not stated)	.	.	-	-	-	-
COc1ccc(C=O)c(OCc2cn(CC(=O)c3ccc(O)cc3)nn2)c1	.	.	-	-	79µM	.
Cc1nc2c(=O)[nH]c(=S)n(C)c2nc1C	-	-	?	-	50µM	-
CCOc1ccccc1NC(=O)c1ccc2c(Cl)c3c(nc2c1)CCCC3	.	.	.	-	-	-
O=C(Cc1ccccc1)NN1C(=O)/C(=C/c2ccccc2C(=O)O)SC1=S	-	.	-	-	-	-
O=C(Nc1ncccc1O)c1ccc2c(c1)OCCO2	.	-	-	-	25µM	79µM
O=C(COc1ccc(Cl)cc1Cl)NC(=S)N1CCCc2ccccc21	-	.	.	?	40µM	79µM
CC1CCCN(C(=O)C2CCN(CC3CC=CCC3)CC2)C1 (configuration not stated)	?	-	-	?	8.9µM	-
O=C1CC(=O)N(Cc2ccco2)C(=S)N1	?	.	?	-	56µM	20µM
O=C(NCCc1ccc(Cl)cc1)c1nc(-c2cccc(F)c2)n2c1CCCCC2	.	.	.	-	22.4µM	11.2µM
CCCCNc1ccc2c(c1)C1CC2CCN1C(=O)OCc1ccccc1 (configuration not stated)	.	.	-	-	25µM	.
Cc1ccc(NC(=O)Cn2cc(S(=O)(=O)N3CCN(c4ccccc4F)CC3)c3ccccc3c2=O)cc1F	.	.	.	-	-	-
COc1cc(-c2nnc(SCc3cc(=O)oc4cc(O)c(O)cc34)o2)cc(OC)c1OC	?	.	.	-	?	7.9µM
COc1ccccc1-c1oc2ccccc2c1C#CCCO	.	-	-	-	?	50µM
COc1cccc(C(=O)N2CCN(C(=O)c3cccc4ccccc34)CC2)c1OC	-	-	-	-	-	.
CCCOc1ccc(C(=O)Nc2c[nH]c(=O)[nH]c2=O)cc1	?	-	-	-	-	-
O=C1/C(=C/c2cccnc2)SC(=S)N1CC1CCCO1 (configuration not stated)	-	-	-	-	-	-
COc1ccc(CCn2c(=O)c3cccnc3n(CC(=O)Nc3ccc(C)c(F)c3)c2=O)cc1OC	.	.	.	-	-	-
O=C(Nc1cccc(Cl)c1)C1CCN(c2nc3ccccc3nc2C(F)(F)F)CC1	.	.	.	-	-	-
CN(C)c1ccc(/C=N/NC(=O)C[n+]2ccccc2)cc1	.	.	-	-	-	.
Cc1ccc(CNc2ncnc3c2c(-c2ccccc2)cn3-c2cccc(Cl)c2)cc1	.	.	.	-	-	-
COc1cccc(CN2CCN(C(=O)c3cc(-c4ccccn4)nc4ccc(Cl)cc34)CC2)c1	-	-	-	-	-	-
SMILES	KDM4E inh	L3MBTL1 inh	PI5P4K alpha inh	HP1b chromo inh	JMJD2A Tudor	BAZ2B inh
C=CCn1c(SCC(=O)Nc2ccc(C(=O)O)cc2)nc2scc(-c3ccccc3)c2c1=O	.	-	-91.6	?	-	.
Cc1ccc(NCCNc2ccc(C)cc2)cc1	-	-	.	-	22µM	.
CNC(=S)N(CCc1c(C)[nH]c2ccccc12)Cc1cc(OC)c(OC)c(OC)c1	-	-	-	-	?	45µM
N#CC(C#N)=NNc1ccc2cn[nH]c2c1	.	.	-64	.	.	.
COc1ccc(-n2c(-c3ccc(Cl)cc3)c[nH]c2=S)cc1	.	.	-	-	-	?
CCOc1ccc(C(=O)N/N=C/c2cc(Cl)ccc2[N+](=O)[O-])cc1	-	-	-	-	?	56.2µM
O=C(CN(C1CCCCC1)S(=O)(=O)c1ccccc1)NCC1CCCO1 (configuration not stated)	.	.	-	-	-	-
CCN1CCN(Cc2ccc(NC(=O)c3cc(NC(=O)N4CCNC4=O)cc(OC)c3)cc2C(F)(F)F)CC1	-	.	-	-	-	?
Cc1ccc(CC2(C)C(=O)Nc3c(Cl)cccc32)cc1 (configuration not stated)	.	.	-	.	.	.
Cc1cccc(C)c1NC(=O)CN(C)C(=O)c1cccc(-n2cccc2)c1	.	28.2µM	?	?	8.91µM	50.1µM
c1ccc(-c2cccs2)nc1	-	-	-	-	-	-
CCN(CC)C(=N)/C(C#N)=N/Nc1ccccc1	-	-	-	?	79µM	-
N#CCCn1cc(/C=N/O)c(-c2ccc(-c3ccccc3)cc2)n1	-	-	-	-	-	-
CC(=O)N1c2ccc(S(=O)(=O)N3CCCCC3)cc2CC1C(=O)NCc1ccc(N(C)C)cc1 (configuration not stated)	.	.	-	-	28µM	-
O=C1CCC[C@@H]2[C@@H](Cc3ccccc3)[C@H](N3CCN(c4ccccc4)CC3)C[C@@H]3CCN1[C@@H]32	.	.	-	-	44.7µM	.
C#CCOCCOCCOCCNc1nc(N2CCN(C(=O)Cn3cc(CC(C)O)nn3)CC2)nc(N2CCN(C(=O)[C@H](CCCCN)n3cc(CCCC)nn3)CC2)n1 (some centres not stated)	.	.	-	-	-	.
O=C1c2ccccc2-c2onc3ccc(Oc4ccccc4)c1c23	-	-[11.4 µM]	-	-	?	?
O=C(COC(=O)c1cnc(Cl)c(Cl)c1)NCc1cccs1	-	-	-	-	22.4µM	-
COc1ccc(Nc2ccccc2N)cc1	10µM	-	-	?	45µM	35µM
CC[N+]1(C)CC2CCC(C)(C1)C2(C)C (configuration not stated)	?	.	-	-	31.6µM	-
CCOC(=O)Cc1ncccc1C(=O)Nc1ccc(Oc2ccccc2)cc1	-	-	-	-	-	?
CCOc1ccccc1C1CC(=O)Nc2c1c(=O)n(C)c1ncnn21 (configuration not stated)	.	.	.	-	-	-
Cc1ccc(OCCNc2cc(N3CCN(CCO)CC3)ccc2[N+](=O)[O-])cc1C	-	-	-	?	?	32µM
Cc1cccc(Nc2nnc(SCC(O)=C(C#N)c3nc4ccccc4[nH]3)s2)c1	.	.	-61	-	-	.
CN(C)c1nc(C(=O)O)nc(N2CCOCC2)n1	-	-	-	-	32µM	-
COc1ccccc1C(=O)NC1=NC(c2ccc(Br)cc2)CC(=O)N1 (configuration not stated)	.	.	.	-	-	-
CC/C=C\C/C=C\C/C=C\C/C=C\C/C=C\C/C=C\CCC(=O)O[C@H](COCCCCCCCCCCCCCCCC)COP(=O)([O-])OCC[N+](C)(C)C	-	.	.	.	.	.

From PubChem
